PubChem BioAssay AID2391 (Southern Research Specialized Biocontainment Screening …, 2010)
Where “and” joins values, the source holds several entries; their conditions need not be identical. Equal entries are not always repeated. Out of some 310,000 compounds screened, about 410 (0.13%) were called active. Not shown: some 2% with an inconclusive outcome. How the calls were made is not given here. These entries were drawn from the full list. Entries with a potency or affinity are not part of this list.

Assay: inhibition of RSV-induced cytopathic effect – HEp-2 cells, primary 10 µM value included (AID 2391)
Conditions: at 10 µM, stronger effect = higher value

CPE inhibition, inactive:
COc1ccccc1C(=O)N(Cc1nc(-c2ccc(Cl)cc2)no1)C(C)C 2.22%
COc1ccc(Cl)cc1C(=O)N(Cc1nc(-c2cccc(C)c2)no1)C(C)C 10.2%
CC(C)NS(=O)(=O)c1ccc(CCC(=O)N2CCCC2)cc1 1.63%
CCC1CCCCN1C(=O)c1ccc2nc(Cc3ccc(OC)cc3)oc2c1 (stereo not drawn) 20.7%
CC1CCCCC12NC(=O)N(CC(=O)Nc1ccccc1-c1ccccc1)C2=O (stereo not drawn) -0.96%
Cc1cccc(NC(=O)CNC(=O)CN2C(=O)NC3(CCCCC3C)C2=O)c1C (stereo not drawn) -0.96%
COc1ccc(C(=O)NCc2cc(C)nc3ccccc23)cc1OC 19%
CCOCCCNC(=O)C1CCN(Cc2cccc(OCc3ccccc3)c2)CC1 -0.9%
CCOC(=O)Cn1nnnc1C(C(C)C)N(Cc1cc2c(C)cc(C)cc2[nH]c1=O)C1CCCC1 (stereo not drawn) 9.34%
CCOC(=O)Cn1nnnc1C(CC)N(Cc1cc2ccc(C)cc2[nH]c1=O)C1CCCC1 (stereo not drawn) 0%
CN(Cc1ccccc1)C(=O)CN1C(=O)c2ccc([N+](=O)[O-])cc2C1=O 1.1%
N#CCCN(CCC#N)C(=O)COc1ccc(Cl)cc1Cl 2.86%
CC(=O)Nc1ccc(NC(=O)COc2ccc(Cl)cc2Cl)cc1 5.13%
COc1ccc(NC(=O)Nc2ccc3c(c2)CCC3)c(OC)c1 3.19%
CCOc1ccccc1NC(=O)Nc1ccc2c(c1)CCC2 7.85%
O=C(CCl)NC1CCCc2ccccc21 (stereo not drawn) -0.24%
O=C(NC1CCCc2ccccc21)c1ccc(Br)cc1 (stereo not drawn) 6.09%
O=C(Cc1ccc(Br)cc1)NC1CCCc2ccccc21 (stereo not drawn) 2.96%
COc1cc(C(=O)NCCC(=O)NC2CCCc3ccccc32)cc(OC)c1OC (stereo not drawn) 0.19%
O=c1c2ccccc2ncn1Cc1ccc(Cl)c(Cl)c1 3.3%
Cc1cc(C)[n+]2n1C(=O)C(c1ccccc1)=C2[O-] 3.89% and 3.76%
O=c1c2ccccc2nc2n1C(CSc1ccccc1)CS2 (stereo not drawn) 1.34%
Nc1ccccc1SCC1CSc2nc3ccccc3c(=O)n21 (stereo not drawn) 2.42%
O=C(Nc1ccccc1SCC1CSc2nc3ccccc3c(=O)n21)c1ccccc1 (stereo not drawn) 2.48%
COc1cccc(SCC2CSc3nc4ccccc4c(=O)n32)c1 (stereo not drawn) 7.09%
O=c1c2ccccc2nc2n1C(CSCc1ccc(Cl)cc1Cl)CS2 (stereo not drawn) 5.16%
O=c1c2ccccc2nc2n1C(CSc1ccc(F)cc1)CS2 (stereo not drawn) 2.75%
O=C(OC(C(=O)NC1CCCC1)c1ccccc1F)c1ccco1 (stereo not drawn) 0.45%
Nc1cc(=O)[nH]c(SCC(=O)N2N=C(c3ccc(Cl)cc3)CC2c2ccco2)n1 (stereo not drawn) 7.31%
CCn1c(=O)n(CC(=O)Nc2ccc(F)cc2)c(=O)c2ccccc21 2.36%
CC(=O)OC[C@H]1O[C@@H](Sc2cccc3cccnc23)[C@H](OC(C)=O)[C@@H](OC(C)=O)[C@@H]1OC(C)=O 1.39%
O=C(NC1CC2CCCC(C1)N2C(=O)Nc1ccccc1)C1CC1 (stereo not drawn) 1.59%
O=C(COC(=O)/C=C/c1ccc(C(F)(F)F)cc1)NCC1CCCO1 (stereo not drawn) -1.68%
CCOC(=O)c1sc2nc3c(SCC(=O)O)cc(C(=O)c4ccccc4O)cn3c(=O)c2c1C 11.9%
Cc1sc2nc3c(C(=O)N4CCCC4)cc(C(=O)c4ccccc4O)cn3c(=O)c2c1C 1.18%
O=C(Nc1ccncc1)c1c(Cl)cccc1Cl 0%
Cc1c(C)c2c(OCC(=O)N3CCC[C@H]3C(=O)O)cc3c(c2oc1=O)CCC(C)(C)O3 0.96%
O=C(Nc1ccc(Cl)c(C(F)(F)F)c1)[C@@H]1CC=C[C@@H]2CCN(Cc3ccccc3)C(=O)[C@@H]21 2.53%
O=C(Nc1ccc(Cl)c(C(F)(F)F)c1)[C@@H]1CC=C[C@@H]2CCN(Cc3ccc(Cl)c(Cl)c3)C(=O)[C@@H]21 7.28%
COc1ccc(OC)c(Nc2nc3nonc3nc2N2CCCCC2)c1 1.59%
COc1ccccc1NC(=O)COc1ccc2ccccc2c1 4.1%
O=C(CCCOc1ccc(Cl)cc1Cl)Nc1ccc(O)cc1C(=O)O 0.3%
O=C(Cc1cccc2ccccc12)Nc1ccc(O)cc1C(=O)O 2.4%
COc1cc(NC(=O)CCCOc2ccc(Cl)cc2Cl)c(C(=O)O)cc1OC 6.77%
O=C(Cc1ccccc1C(=O)O)Nc1cccc2ccccc12 1.4%
O=C(COc1ccc2ccccc2c1)Nc1cccc(C(=O)Nc2ccccc2C(=O)O)c1 20.8%
Cc1ccc(Cl)cc1N(C(=O)c1csnn1)C(C(=O)NC1CCCC1)c1ccco1 (stereo not drawn) 1.87%
O=C(CN1C(=O)NC2(CCCCCC2)C1=O)Nc1ccc2c(c1)CCC2 2.7%
O=C(NCC(c1ccco1)N1CCCCC1)c1ccc(NS(=O)(=O)c2ccc(F)cc2)cc1 (stereo not drawn) 3.02%
COc1ccc(-c2noc(CN3CCN(c4ccccc4)CC3)n2)cc1 -0.23%
Cc1cccc(NC(=O)c2ccc(S(=O)(=O)N3CCCC3)cc2)c1C 1.87%
CC(OC(=O)c1cccn1C)C(=O)Nc1ccc2c(c1)OCO2 (stereo not drawn) 2.62%
CCN(CC(=O)Nc1ccc(Br)cc1)C(=O)c1nc2nc(C)cc(C)n2n1 1.87%
CC(C)(C)N1C(=O)c2ccc(C(=O)Nc3cc(C(=O)O)cc(C(=O)O)c3)cc2C1=O 0.7%
COC(=O)c1cccc(NC(=O)c2ccc3c(c2)C(=O)N(C(C)(C)C)C3=O)c1 9.97%
CCCOC(=O)Cn1cnc2scc(-c3ccc(C)cc3)c2c1=O 0.39%
COc1ccc(N=C2C(=Nc3ccc(OC)cc3)N(c3ccc(OC)cc3)C(=S)N2c2ccccc2)cc1 0.02%
COc1ccc(N=C2C(=Nc3ccc(OC)cc3)N(c3ccc(OC)cc3)C(=S)N2C)cc1 0.37%
